What was measured:
Experiment in all cases: SPOT peptide array binding signal intensity (averaged, normalized) (arbitrary units (background-subtracted, floor 0; scale differs between SH3 domains)); higher = stronger binding of the SH3 domain to the peptide
[1] = biological target: AgAbp1
Procedure: (§1)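 GST-tagged SH3 domains from S. cerevisiae (Sc), A. gossypii (Ag), C. albicans (Ca) and S. pombe (Sp) were incubated at 10 ug/ml overnight at 4 C on cellulose SPOT membranes carrying 292 synthetic 15-mer peptides mined from the S. cerevisiae proteome (cysteines replaced by serines). Binding was detected with anti-GST antibody, HRP secondary and chemiluminescence, quantified with Genespotter, and reported as normalized spot intensities averaged over biological replicates.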

[2] = biological target: AgBbc1
Procedure: as §1

[3] = biological target: AgBem1-D1
Procedure: as §1

[4] = biological target: AgBzz1-D1
Procedure: as §1

[5] = biological target: AgBzz1-D2
Procedure: as §1

[6] = biological target: AgCyk3
Procedure: as §1

[7] = biological target: AgFus1
Procedure: as §1

[8] = biological target: AgHof1
Procedure: as §1

[9] = biological target: AgHse1
Procedure: as §1

[10] = biological target: AgLsb1
Procedure: as §1

[11] = biological target: AgLsb4
Procedure: as §1

[12] = biological target: AgMyo5
Procedure: as §1

[13] = biological target: AgNbp2
Procedure: as §1

[14] = biological target: AgRvs167
Procedure: as §1

[15] = biological target: AgSho1
Procedure: as §1

[16] = biological target: AgSla1-D1-D2
Procedure: as §1

[17] = biological target: AgSla1-D3
Procedure: as §1

[18] = biological target: CaAbp1-D1
Procedure: as §1

[19] = biological target: CaAbp1-D2
Procedure: as §1

[20] = biological target: CaBbc1
Procedure: as §1

[21] = biological target: CaBem1-D1
Procedure: as §1

[22] = biological target: CaBzz1-D1
Procedure: as §1

[23] = biological target: CaBzz1-D2
Procedure: as §1

[24] = biological target: CaCyk3
Procedure: as §1

[25] = biological target: CaFus1
Procedure: as §1

[26] = biological target: CaHof1
Procedure: as §1

[27] = biological target: CaHse1
Procedure: as §1

[28] = biological target: CaLsb1
Procedure: as §1

[29] = biological target: CaLsb4
Procedure: as §1

[30] = biological target: CaMyo5
Procedure: as §1

[31] = biological target: CaNbp2
Procedure: as §1

[32] = biological target: CaRvs167
Procedure: as §1

[33] = biological target: CaRvs167-3
Procedure: as §1

[34] = biological target: CaSho1
Procedure: as §1

[35] = biological target: CaSla1-D1-D2
Procedure: as §1

[36] = biological target: CaSla1-D3
Procedure: as §1

[37] = biological target: ScAbp1
Procedure: as §1

[38] = biological target: ScBbc1
Procedure: as §1

[39] = biological target: ScBem1-D1
Procedure: as §1

[40] = biological target: ScBzz1-D1
Procedure: as §1

[41] = biological target: ScBzz1-D2
Procedure: as §1

[42] = biological target: ScCyk3
Procedure: as §1

[43] = biological target: ScFus1
Procedure: as §1

[44] = biological target: ScHof1
Procedure: as §1

[45] = biological target: ScHse1
Procedure: as §1

[46] = biological target: ScLsb1
Procedure: as §1

[47] = biological target: ScLsb2
Procedure: as §1

[48] = biological target: ScLsb3
Procedure: as §1

[49] = biological target: ScLsb4
Procedure: as §1

[50] = biological target: ScMyo3
Procedure: as §1

[51] = biological target: ScMyo5
Procedure: as §1

[52] = biological target: ScNbp2
Procedure: as §1

[53] = biological target: ScPex13
Procedure: as §1

[54] = biological target: ScRvs167
Procedure: as §1

[55] = biological target: ScSho1
Procedure: as §1

[56] = biological target: ScSla1-D1-D2
Procedure: as §1

[57] = biological target: ScSla1-D3
Procedure: as §1

[58] = biological target: SpAbp1-D1
Procedure: as §1

[59] = biological target: SpBbc1
Procedure: as §1

[60] = biological target: SpBzz1-D1
Procedure: as §1

[61] = biological target: SpBzz1-D2
Procedure: as §1

[62] = biological target: SpCyk3
Procedure: as §1

[63] = biological target: SpHof1
Procedure: as §1

[64] = biological target: SpHof1-2
Procedure: as §1

[65] = biological target: SpHof1-3
Procedure: as §1

[66] = biological target: SpHse1
Procedure: as §1

[67] = biological target: SpLsb1
Procedure: as §1

[68] = biological target: SpLsb4
Procedure: as §1

[69] = biological target: SpMyo1
Procedure: as §1

[70] = biological target: SpNbp2
Procedure: as §1

[71] = biological target: SpPex13
Procedure: as §1

[72] = biological target: SpRvs167
Procedure: as §1

[73] = biological target: SpSla1-D1-D2
Procedure: as §1

[74] = biological target: SpSla1-D3
Procedure: as §1

Binder: NRLRKRLNLPSEISI
- SPOT peptide array binding signal intensity [1]: 52
- SPOT peptide array binding signal intensity [2]: 2
- SPOT peptide array binding signal intensity [3]: 126
- SPOT peptide array binding signal intensity [4]: 7
- SPOT peptide array binding signal intensity [5]: 9
- SPOT peptide array binding signal intensity [6]: 1
- SPOT peptide array binding signal intensity [7]: 444
- SPOT peptide array binding signal intensity [8]: 45.2
- SPOT peptide array binding signal intensity [9]: 2040
- SPOT peptide array binding signal intensity [10]: 36.2
- SPOT peptide array binding signal intensity [11]: 21.5
- SPOT peptide array binding signal intensity [12]: ≤ 0
- SPOT peptide array binding signal intensity [13]: 74
- SPOT peptide array binding signal intensity [14]: 4.67
- SPOT peptide array binding signal intensity [15]: 26.5
- SPOT peptide array binding signal intensity [16]: 33
- SPOT peptide array binding signal intensity [17]: 5.5
- SPOT peptide array binding signal intensity [18]: 649
- SPOT peptide array binding signal intensity [19]: 307
- SPOT peptide array binding signal intensity [20]: 9.75
- SPOT peptide array binding signal intensity [21]: 2
- SPOT peptide array binding signal intensity [22]: 10
- SPOT peptide array binding signal intensity [23]: 18.2
- SPOT peptide array binding signal intensity [24]: 4
- SPOT peptide array binding signal intensity [25]: 1980
- SPOT peptide array binding signal intensity [26]: ≤ 0
- SPOT peptide array binding signal intensity [27]: 95.2
- SPOT peptide array binding signal intensity [28]: 5.5
- SPOT peptide array binding signal intensity [29]: 14
- SPOT peptide array binding signal intensity [30]: 4.5
- SPOT peptide array binding signal intensity [31]: 286
- SPOT peptide array binding signal intensity [32]: 6.83
- SPOT peptide array binding signal intensity [33]: 48.8
- SPOT peptide array binding signal intensity [34]: 353
- SPOT peptide array binding signal intensity [35]: 16
- SPOT peptide array binding signal intensity [36]: 3
- SPOT peptide array binding signal intensity [37]: 191
- SPOT peptide array binding signal intensity [38]: 2.5
- SPOT peptide array binding signal intensity [39]: 61
- SPOT peptide array binding signal intensity [40]: 21
- SPOT peptide array binding signal intensity [41]: 5.5
- SPOT peptide array binding signal intensity [42]: 140
- SPOT peptide array binding signal intensity [43]: 524
- SPOT peptide array binding signal intensity [44]: 2.5
- SPOT peptide array binding signal intensity [45]: 2410
- SPOT peptide array binding signal intensity [46]: 22.5
- SPOT peptide array binding signal intensity [47]: ≤ 0
- SPOT peptide array binding signal intensity [48]: 57
- SPOT peptide array binding signal intensity [49]: 7
- SPOT peptide array binding signal intensity [50]: ≤ 0
- SPOT peptide array binding signal intensity [51]: 2.5
- SPOT peptide array binding signal intensity [52]: 70
- SPOT peptide array binding signal intensity [53]: 0.5
- SPOT peptide array binding signal intensity [54]: 2.5
- SPOT peptide array binding signal intensity [55]: 662
- SPOT peptide array binding signal intensity [56]: 19.5
- SPOT peptide array binding signal intensity [57]: 12.5
- SPOT peptide array binding signal intensity [58]: 293
- SPOT peptide array binding signal intensity [59]: 6
- SPOT peptide array binding signal intensity [60]: 11
- SPOT peptide array binding signal intensity [61]: 1.5
- SPOT peptide array binding signal intensity [62]: ≤ 0
- SPOT peptide array binding signal intensity [63]: 60
- SPOT peptide array binding signal intensity [64]: 7
- SPOT peptide array binding signal intensity [65]: 708
- SPOT peptide array binding signal intensity [66]: 2460
- SPOT peptide array binding signal intensity [67]: 96.8
- SPOT peptide array binding signal intensity [68]: 29
- SPOT peptide array binding signal intensity [69]: 5
- SPOT peptide array binding signal intensity [70]: 71
- SPOT peptide array binding signal intensity [71]: 7.5
- SPOT peptide array binding signal intensity [72]: 2.33
- SPOT peptide array binding signal intensity [73]: ≤ 0
- SPOT peptide array binding signal intensity [74]: 3

Binder: RLPAPPPPPRRGPAP
- SPOT peptide array binding signal intensity [1]: 51.5
- SPOT peptide array binding signal intensity [2]: 909
- SPOT peptide array binding signal intensity [3]: 140
- SPOT peptide array binding signal intensity [4]: 624
- SPOT peptide array binding signal intensity [5]: 154
- SPOT peptide array binding signal intensity [6]: 3
- SPOT peptide array binding signal intensity [7]: 6
- SPOT peptide array binding signal intensity [8]: 112
- SPOT peptide array binding signal intensity [9]: 28.5
- SPOT peptide array binding signal intensity [10]: 5.25
- SPOT peptide array binding signal intensity [11]: 412
- SPOT peptide array binding signal intensity [12]: 550
- SPOT peptide array binding signal intensity [13]: 7.5
- SPOT peptide array binding signal intensity [14]: 123
- SPOT peptide array binding signal intensity [15]: 4
- SPOT peptide array binding signal intensity [16]: 5
- SPOT peptide array binding signal intensity [17]: 10
- SPOT peptide array binding signal intensity [18]: 150
- SPOT peptide array binding signal intensity [19]: 17
- SPOT peptide array binding signal intensity [20]: 770
- SPOT peptide array binding signal intensity [21]: 1820
- SPOT peptide array binding signal intensity [22]: 3030
- SPOT peptide array binding signal intensity [23]: 1540
- SPOT peptide array binding signal intensity [24]: 326
- SPOT peptide array binding signal intensity [25]: 26.5
- SPOT peptide array binding signal intensity [26]: 39
- SPOT peptide array binding signal intensity [27]: 5.25
- SPOT peptide array binding signal intensity [28]: ≤ 0
- SPOT peptide array binding signal intensity [29]: 560
- SPOT peptide array binding signal intensity [30]: 19.5

Reference: the supplement of paper PMC4466140
